GALK inh: GALK (human) enzyme inhibition. P51570. recombinant GALK, Kinase-Glo ATP luminescence, 1 h. Potency, µM (titrated, usually from 57.5 µM), for the others: at the top dose activity, negative = inhibition, hits mostly inhibitors. 44,000 tested, under 10 active. AID 1347072;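 also: plate controls were full GALK reaction for no effect and reaction lacking GALK for full effect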
Target sequence (P51570 whole entry, looked up): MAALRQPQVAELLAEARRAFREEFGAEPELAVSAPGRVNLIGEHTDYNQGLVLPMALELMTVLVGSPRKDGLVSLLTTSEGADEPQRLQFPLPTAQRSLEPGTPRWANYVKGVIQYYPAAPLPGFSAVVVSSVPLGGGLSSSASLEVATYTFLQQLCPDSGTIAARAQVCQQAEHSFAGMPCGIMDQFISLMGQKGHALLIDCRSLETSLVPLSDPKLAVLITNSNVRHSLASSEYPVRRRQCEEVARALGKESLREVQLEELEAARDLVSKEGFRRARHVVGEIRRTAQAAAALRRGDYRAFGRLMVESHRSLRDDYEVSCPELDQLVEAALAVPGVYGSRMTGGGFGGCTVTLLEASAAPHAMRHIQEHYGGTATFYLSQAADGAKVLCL
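Compounds were pinned into ATP buffer, then GALK-galactose mix was added (final 5 nM enzyme, 35 uM ATP, 100 uM galactose, pH 8.0). After 1 h at room temperature, Kinase-Glo Plus was added and luminescence read.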
FH mod: Identification of activators of human fumarate hydratase by quantitative high-throughput screening. FH coupled MDH/diaphorase resazurin fluorescence, 15 min. Potency, µM (highest dose often 79.9 µM), without a hit: at the top dose activity change, negative = inhibition, hits mostly inhibitors. 54,000 tested, 0.22% active; also: potency is read from the fitted curve at half-maximal effect; % is scaled to controls: 0 for no effect and ±100 for the full control effect; the screen sought activators but most active calls are inhibition curves; nearly all actives have a fitted effect of over 45% in size
PTAP-TSG101 blk: inhibitors of HIV-1 PTAP binding to human TSG101, validation. AID 1347069. Fluorescence polarization, FITC-PTAP peptide/Tsg101, 20 min. Potency, µM (highest dose often 115 µM), usual class: inhibitors. 44,000 tested, under 10 active; also: potency is read from the fitted curve at half-maximal effect; 0% is about no effect
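Fluorescence polarization binding of Tsg101 binding domain (10 uM final) to FITC-labeled PTAP-motif peptide (50 nM final) in HEPES pH 7.5/NaCl/Tween 20/EDTA/TCEP buffer; 20 min at r.t. Actives by curve class, <25 µM, efficacy <60% inhibition.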
B2AR arrestin ag: ADRB2 beta-arrestin recruitment; P07550; HTLA Tango cells, beta-arrestin recruitment, luciferase luminescence, 18 h; Potency, µM (top dose mostly 46.1 µM), actives largely listed as activators; 44,000 tested, under 10 active; AID 1347077;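 also: potency is read from the fitted curve at half-maximal effect; 0% = DMSO and full agonism = EC100 isoproterenol or metaproterenol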
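Receptor–beta-arrestin recruitment read by tTA-responsive luciferase: compound titrations (up to 46 µM) incubated 18 h with Tango cells, then luminescent substrate 15 min at room temperature. Concentration-response fits classified by r2, efficacy and activity.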
DRV1 agonist: activates human resolvin D1 receptor GPR32 | O75388 | CHO-K1 GPR32 beta-arrestin PathHunter luminescence, 90 min; zero percent set by DMSO-only wells | activation, % at 76.9 µM | 48,000 tested, 2.5% active | AID 1346428;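 active = activation of at least 60% and not above a set upper limit, about 1 call in 100 departs from these limits; inconclusive = activation of 40% to 60%, or above that upper limit; inactive = activation under 40%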; also: 0% is about no effect
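Using DMSO wells as EC0, agonist-induced signal was taken as chemiluminescence from beta-Gal reconstituted upon beta-arrestin recruitment to GPR32 in CHO-K1 cells after 90 min compound treatment.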
GALC G270D act: galactocerebrosidase G270D activity enhancement, cell-based; 145M-Twi-hGALC-G270D cells (Twitcher mouse brain line with human GALC G270D), HMU-beta-Gal fluorescence, 48 h; 45,000 tested, 0.1% active; AID 1159614; Potency, µM (top dose mostly 57.5 µM), most hits filed as activators; also: potency is read from the fitted curve at half-maximal effect; 0% is about no effect; nearly all actives have a fitted effect of over 65% in size
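Mutant human GALC (G270D), stably expressed in a Twitcher mouse brain cell line lacking endogenous GALC, is measured in live-treated cells via 6-hexadecanoylamino-4-methylumbelliferyl-β-galactoside hydrolysis (0.1 mM final, pH 5.2) with fluorescent detection.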
Numbers without * were called inactive; i = inactive; ? = inconclusive; / = no result given; ! = a repeat was not active; [ ] = dose if it differs, or a comment. Only some compounds are listed: those with a hit (about 2.8% of all), similar ones and a draw of the others. Unless noted, calls follow the shape of the dose curve; as a rule, active = well fitted curve in the direction sought with a large enough effect; inconclusive = small, poorly fitted or top-dose-only effect, or another doubt; inactive = no such curve, though single readings can be large; an effect the other way counts as inactive or inconclusive.

SMILES	GALK inh	FH mod	PTAP-TSG101 blk	B2AR arrestin ag	DRV1 agonist	GALC G270D act
Cc1ccc(NC(=O)C2CCN(S(=O)(=O)c3cccc4nsnc34)CC2)cc1F	8%	-35%	i	i	93*	i
CC1C/C=C/C=C\CCCCC(O)C/C=C/C(=O)O1 (centres undefined)	/	1%	/	/	/	/
CC(=O)c1ccc2c(c1)C(O)C(C(C)(C)O)O2 (centres undefined)	/	4%	/	/	/	/
O=C(C1OC1/C=C/c1ccc2c(c1)OCO2)N1CCCCC1 (centres undefined)	/	1%	/	/	/	/
CC(=O)OC1C(OC(=O)c2ccccc2)C2C(C)(C)CC(=O)CC2(C)C23CCC(C)(C2)C(O)CC13 (centres undefined)	/	-10%[53.3 µM]	/	/	/	/
C[C@@H](c1nc(-c2ccc(C#N)cc2)cs1)[C@](O)(Cn1cncn1)c1cc(F)ccc1F	/	-1%	/	/	/	/
COc1ccc(OCCn2c(NC(=O)c3ccc(OC)cc3)nc3ccccc32)cc1	0%	-5%	i	i	63*	i
COc1cccc(CNCCSc2nnnn2C)c1OCc1ccc(Cl)cc1Cl	-1%	?	i	i	?	i
Cc1cc(C)cc(N(CC(=O)Nc2ccc(C)cc2Cl)S(=O)(=O)c2c(C)[nH]c(=O)[nH]c2=O)c1	9%	-16%	i	i	79*	i
O=C(c1ccc(-c2ccc(Cl)cc2)o1)N(Cc1ccccn1)c1ccc(N2CCNCC2)cc1	/	6%	/	/	/	/
COc1ccccc1NC(=O)c1cc2ccc3cccnc3c2[nH]1	0%	-29%	i	i	93*	i
CC(=O)Nc1c(C(=O)Nc2cccc(C)c2)nnn1-c1ccc(C)cc1	7%	-22%	i	i	119*	i
COc1ccc(C(=O)N2CCC(c3nc4ccccc4s3)CC2)cc1Cl	-5%	?	i	i	76*	i
COC(=O)C1=C(C)NC(C)=C(C(=O)OCCCN2CCC(c3ccccc3)(c3ccccc3)CC2)C1c1cccc([N+](=O)[O-])c1 (centres undefined)	/	-7%[53.3 µM]	/	/	105*	i
Cc1n[nH]c(C)c1S(=O)(=O)N(CC(=O)Nc1ccc(C(F)(F)F)cc1)c1ccc(C(C)C)cc1	9%	-18%	i	i	12	i
CCCCCn1c(NCc2ccccc2OC)nc2ccccc21	-1%	-17%	i	i	10	i
CC(C)(O)C1CC=C(C(=O)OCC2OC(Oc3c(O)cc(C(=O)O)cc3O)C(O)C(O)C2O)CC1 (centres undefined)	/	-1%[53.3 µM]	/	/	/	/
C=CC(C)(O)C1CC2C3(C)CCCC(C)(C)C3C(O)C(O)C2(C)O1 (centres undefined)	/	28%[53.3 µM]	/	/	/	/
O=C(COc1ccc(F)cc1)NC1CC(=O)N(c2ccc3c(c2)OCCO3)C1 (centres undefined)	-7%	0%	i	i	115*	i
CN[C@H](C(=O)N[C@H](C(=O)N(C)[C@H](/C=C(\C)C(=O)O)C(C)C)C(C)(C)C)C(C)(C)c1ccccc1	/	3%	/	/	/	/
Cc1cc(C)cc(NC(=O)COc2cccc3c(=O)n(C)ccc23)c1	-5%	20%	i	i	86*	i
Cc1cc(=O)oc2cc(O)ccc12	/	4%[53.3 µM]	/	/	-7	28µM*
Cc1cc(C)c(S(=O)(=O)Nc2ccc3oc4c(c3c2)C(=O)CC(C)(C)C4)cc1C	-1%	-17%	i	i	-6	i
CNC(=O)c1cc(Oc2ccc(NC(=O)Nc3ccc(Cl)c(C(F)(F)F)c3)cc2)ccn1	/	-19%	/	/	92*	i
COc1ccc(OCC(=O)Nc2cc(-c3cccc(Cl)c3)nn2-c2ccccc2)cc1	0%	-5%	i	i	100*	i
SMILES	GALK inh	FH mod	PTAP-TSG101 blk	B2AR arrestin ag	DRV1 agonist	GALC G270D act
Cc1cc(Nc2cccc(Cl)c2)nc2ccc(NC(=O)c3cccc(N(C)C)c3)cc12	-3%	-28%	i	i	6	i
Cc1ccc(CNC(=O)c2cccc(NC(=O)N3CCSc4ncccc43)c2)cc1	-2%	3%	i	i	92*	i
Cc1ccc(NC(=O)Nc2cccc(C)n2)cc1	0%	-1%	i	i	65*	i
COc1cc(/C=C/C(=O)O[C@H]2[C@H](OC(=O)/C=C/c3cc(OC)c(O)c(OC)c3)O[C@H](CO[C@@H]3O[C@H](CO)[C@@H](O)[C@H](O)[C@H]3O)[C@@H](O)[C@@H]2O)ccc1O	/	5%[20.6 µM]	/	/	/	/
Cn1c(SCC(=O)c2ccc(F)cc2)nnc1-c1ccccc1Br	-2%	0%	i	i	?	i
C=C1CCC2C(C)(C(=O)O)CCCC2(C)C1CCC1=CCOC1=O (centres undefined)	/	1%[53.3 µM]	/	/	/	/
CC[C@@H](C)[C@H](N)C(=O)N1Cc2ccccc2C1	/	0%	/	/	/	/
CCOC(=O)c1c(N)n(-c2cccc(OC)c2)c2nc3ccccc3nc12	1%	-3%	i	i	2	4µM*
Cc1ccc(NC(=O)CSc2c3c(nc4ccccc24)CCCC3)cc1F	-2%	-21%	i	i	65*	i

Source: PubChem (National Center for Advancing Translational Sciences (NCATS))
